The results in this text go back to PubChem BioAssay (NCATS).

A short description of experiment [1]: qHTS profiling of the MIPE4 collection as inhibitors of Plasmodium falciparum (HB3) proliferation (AID 743347; call rule not given here;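 note: plate controls were DMSO vehicle wells for no effect and artemisinin wells for full effect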). The settings on record: P. falciparum HB3 in erythrocytes, SYBR Green DNA, 72 h; at 28.5 µM (top of the series) unless noted. A digest of the protocol:
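Erythrocytes infected with P. falciparum (0.3% parasitemia, 2.5% hematocrit) incubated with compounds 72 h at 37 C, 5% CO2. Lysis with saponin/Triton buffer containing SYBR Green I, overnight at room temperature in the dark; DNA fluorescence (485/535 nm) normalised to 0.29 uM artemisinin and DMSO.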
In general terms: In qHTS, concentration-response curves come from the screen itself.

Experiment [2] can be described thus: High-throughput drug toxicity screening in the BPDCN cell line Gen2.2 (AID 1224824; call rule not given here;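 note: cells exposed to compounds for 48 h before reading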). Particulars: Gen2.2 BPDCN cells; at 45.8 µM (top of the series) unless noted. A digest of the protocol: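 Gen2.2, 500 cells/well, phenol red-free RPMI/10% FBS/Pen-Strep; 48 h cpd, 37 °C/5% CO2; CTG lum, 15 min RT. Norm: DMSO = 100%, bortezomib 9.2 uM final = 0%.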
Experiment [3] can be described thus: High-throughput drug toxicity screening in the BPDCN cell line Cal-1 (AID 1224825; call rule not given here). Particulars: Cal-1 BPDCN cell viability, qHTS; at 45.8 µM (top of the series) unless noted. The method in brief:
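Exponentially growing Cal-1 cells, 500 per well in phenol red-free RPMI with 10% FBS, were exposed to compounds for 48 h at 37 °C, 5% CO2. Viability was read by CellTiter-Glo luminescence and normalised to DMSO (100%) and 9.2 uM bortezomib (0%).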

The nature of experiment [4]: qHTS assay for measurement of the activity of small molecule inhibitors on Zika virus induced Caspase-3 activity in human iPSC derived neural progenitor cells (hNPCs) (AID 1224857). Note: % of control where 0% means no effect; nearly all actives have a fitted effect of over 65% in size. The method in brief:
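Human iPSC-derived neural progenitor cells pretreated 1 hr with compounds, then infected with Zika virus (2 FFU/cell) for 6 hours at 37 C. Caspase-3/7 measured by Caspase-Glo luminescence; % inhibition calculated from induction scaled to uninfected (0%) and infected (100%) wells.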

The nature of experiment [5]: qHTS assay for measurement of the activity of small molecule inhibitors on Zika virus induced Caspase-3 activity in human astrocytoma cells (AID 1224859).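 Note: plate controls were ZIKV-infected untreated cells for no effect and uninfected cells for full effect.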 A digest of the protocol: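 SNB-19 astrocytoma cells, 250/well, pretreated 1 h with compounds, then Zika virus at 2 FFU/cell for 6 h at 37 C; Caspase-Glo 3/7 luminescence after 30 min; percent inhibition normalised to uninfected and infected controls.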

The nature of experiment [6]: qHTS Screen of the MIPE 4.0 Collection Against Ewings Sarcoma (RDES) (AID 1259252). Note: nearly all actives have a fitted effect of over 35% in size. Note: potency is the fitted concentration of half-maximal effect. A digest of the protocol:
(§1)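 Here, cells in 5% FBS RPMI were exposed for two days (48 h) to compound dilutions added four hours after plating. ATP-based CellTiter-Glo luminescence measured viability, normalized to vehicle and no-cell blanks.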

Experiment [7] can be described thus: qHTS Screen of the MIPE 4.0 Collection Against Ewings Sarcoma (TC71) (AID 1259253). Note: nearly all actives have a fitted effect of over 40% in size. Note: potency is the fitted concentration of half-maximal effect. The method in brief:
as §1

A short description of experiment [8]: qHTS Screen of the MIPE 4.0 Collection Against Ewings Sarcoma (TC32) (AID 1259256). Note: nearly all actives have a fitted effect of over 45% in size. Note: potency is the fitted concentration of half-maximal effect. The method in brief: as §1
The nature of experiment [9]: qHTS assay to identify small molecule inhibitors of chordoma cells - UCH-2 (AID 1259356). Note: % is set by controls: 0 for no effect and ±100 for the full control effect.
Experiment [10] can be described thus: P-glycoprotein substrates identified in KB-8-5-11 adenocarcinoma cell line, qHTS therapeutic library screen (AID 1346987). Note: nearly all actives have a fitted effect of over 65% in size. Note: potency is the fitted concentration of half-maximal effect. Particulars: outcome: dose series up to 44.5 µM unless noted. The method in brief: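 KB-8-5-11, a colchicine-selected P-gp-overexpressing KB-3-1 subline, was grown without colchicine for the assay. Cells were seeded at 500 cells/well, dosed in concentration-response and incubated 72 h at 37 degree C, 5% CO2. Viability was read by CellTiter-Glo luminescence.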

Experiment [11] can be described thus: Natriuretic polypeptide receptor (hNpr1) antagonism - Pilot counterscreen GloSensor control cell line (AID 1347045; calls by dose curve; note: % is set by controls: 0 for no effect and ±100 for the full control effect). The method in brief: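 HEK293 cGMP GloSensor cells preloaded 2 h with 2% GloSensor reagent, then compound 30 min before baseline luminescence read. Stimulated with 50 uM sodium nitroprusside, 20 min at room temperature, then read again; counterscreen for Npr1 antagonism.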
Background: Counterscreens check selectivity or assay interference.

The nature of experiment [12]: qHTS assay to identify small molecule inhibitors of chordoma cells - UCH-1 (AID 1259355). Note: % is set by controls: 0 for no effect and ±100 for the full control effect; nearly all actives have a fitted effect of over 55% in size. The method in brief: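 Luminescent ATP read-out (CellTiter-Glo, 30min at room temperature) measured viability of UCH-1 cells exposed for 48hr to test drugs at 15 concentrations, co-dosed with a five-agent combination of auranofin, camptothecin, doxorubicin, rubitecan and topotecan.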

Experiment [13] in a line: qHTS Screen of the MIPE 4.0 Collection Against Ewings Sarcoma (EW8) (AID 1259255). Note: potency is the fitted concentration of half-maximal effect; nearly all actives have a fitted effect of over 35% in size. The method in brief: as §1
Experiment [14] is described as follows: P-glycoprotein substrates identified in KB-3-1 adenocarcinoma cell line, qHTS therapeutic library screen (AID 1346986). Note: nearly all actives have a fitted effect of over 60% in size. Particulars: outcome: dose series up to 44.5 µM unless noted. The method in brief: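 Resistance attributable to P-gp was assessed by comparing AC50 in KB-8-5-11 with parental KB-3-1 and by tariquidar reversal. Cells were exposed 72 h and viability read by CellTiter-Glo.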

Several values for one entry are separate records, joined by “and”; a condition that tells them apart may be missing. Equal entries are not always repeated. Records with an inconclusive call do not appear. Activity calls are given as the source filed them. Unless noted, calls come from the whole dose curve; as a rule, active = well fitted curve in the direction sought with a large enough effect; inconclusive = small, poorly fitted or top-dose-only effect, or another doubt; inactive = no such curve, though single readings can be large; an effect the other way counts as inactive or inconclusive.

Turning to `CCC1(c2ccccc2)C(=O)NCNC1=O`, the growth, % of control in experiment [1] amounted to 91%. In experiment [2], the cell viability, % of control (lower = more cytotoxic) was 15.1%. In addition, the viability (% of control) in experiment [3] worked out at 8.03%. The Potency result in experiment [4], in experiment [5], in experiment [10] and in [11] was “inactive” throughout. The results for the Potency in [6], in [7] and in experiment [8] were 9.35 µM (active), 11.8 µM (active) and 14.8 µM (active), respectively. The compound was classed as inactive in experiment [9].

Take `CC[N+](CC)(CC)CCOc1cccc(OCC[N+](CC)(CC)CC)c1OCC[N+](CC)(CC)CC`: the cell viability, % of control (lower = more cytotoxic) in experiment [2] amounted to 124%. In experiment [3], the viability (% of control) amounted to 111%. The Potency entry in [4], in experiment [5], in experiment [6], in experiment [7], in [8] and in [12] was “inactive” each time. Besides, in experiment [10], the Potency entry was “inactive”.

In experiment [1], `COC(=O)Nc1nc2ccc(C(=O)c3cccs3)cc2[nH]1` showed a growth, % of control of 80%. The cell viability, % of control (lower = more cytotoxic) in [2] came out at 19.7%. In addition, the viability (% of control) in experiment [3] is 10.7%. The Potency result in experiment [4], in experiment [5], in experiment [8] and in [11] was “inactive” throughout. Further, the Potency in experiment [6] is 0.0037 µM (active); in experiment [7] it was 0.0118 µM (active); in experiment [13], 0.0047 µM (active); in [10], 6.6 nM (active) and 326 nM (active).

Compound `CCC1(C)CC(=O)NC1=O` (stereo unspecified) registered a growth, % of control in experiment [1] of 102%. The cell viability, % of control (lower = more cytotoxic) in experiment [2] turned out to be 184%. In addition, the viability (% of control) in [3] turned out to be 128%. For the same compound, the Potency result in experiment [4], in experiment [5], in experiment [6], in [12], in experiment [10] and in experiment [11] was “inactive” throughout. In addition, the compound was called inactive in experiment [9].

Turning to `CC(C)C(=O)Nc1ccc([N+](=O)[O-])c(C(F)(F)F)c1`, the cell viability, % of control (lower = more cytotoxic) in experiment [2] amounted to 58%. Further, in experiment [3], the viability (% of control) worked out at 5.71%. The Potency entry in experiment [4], in experiment [5], in experiment [12] and in experiment [10] was “inactive” throughout. The Potency in experiment [6] was 7.43 µM (active); in [7], 10.5 µM (active); in experiment [13], 13.2 µM (active); in experiment [8], 13.2 µM (active).

`COc1ccccc1OCC(O)CN1CCN(CC(=O)Nc2c(C)cccc2C)CC1` (stereo unspecified): the growth, % of control in [1] is 101%. In addition, the cell viability, % of control (lower = more cytotoxic) in [2] stood at 126%. In addition, the viability (% of control) in experiment [3] stood at 18.6%. Moreover, the Potency entry in [4], in experiment [5], in experiment [6], in [7], in [8] and in experiment [12] was “inactive” each time. In addition, the Potency result in experiment [10] and in experiment [11] was “inactive” each time.

For the compound `COc1nc(C)nc(Cl)c1NC1=NCCN1`, the growth, % of control in experiment [1] worked out at 98.4%. Moreover, the cell viability, % of control (lower = more cytotoxic) in [2] came to 136%. The viability (% of control) in experiment [3] is 97.7%. In addition, the Potency entry in [4], in [5], in [6], in [7], in experiment [8] and in experiment [12] was “inactive” throughout. Further, the Potency result in experiment [10] and in experiment [11] was “inactive” in each case. In [9], the compound was called inactive.

`Cc1cn([C@H]2C=C[C@@H](CO)O2)c(=O)[nH]c1=O` came in with a growth, % of control in experiment [1] of 618% [at 57.5 µM]. Moreover, in experiment [2], the cell viability, % of control (lower = more cytotoxic) was determined as 82.4% [at 92.2 µM]. For the same compound, in [3], the viability (% of control) is 100% [at 92.2 µM]. In addition, the Potency entry in experiment [4], in experiment [5], in experiment [7], in [8], in [12] and in experiment [10] was “inactive” in each case. For the same compound, in experiment [11], the Potency result was “inactive”. In experiment [14], the outcome is “inactive [at 93.4 µM]”.

Regarding `CCc1cccc2c3c([nH]c12)C(CC)(CC(=O)O)OCC3` (stereo unspecified), the growth, % of control in experiment [1] was 94.1%. Also, in experiment [2], the cell viability, % of control (lower = more cytotoxic) is 138%. Moreover, the viability (% of control) in experiment [3] is 128%. Besides, the Potency entry in [4], in experiment [5], in experiment [6], in [8], in [12] and in experiment [10] was “inactive” throughout. Moreover, the Potency result in experiment [11] was “inactive”. Further, the call in [9] was inactive.
